{"source": "PubChem BioAssay"}
{"assay": "EMT-state selective cytotoxicity in co-culture – imaging, PC-3E GFP, TEM4-18 mCherry, primary screen (AID 1345086);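 further: cells exposed to compound for 72 h before imaging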", "conditions": "PC-3E GFP / TEM4-18 mCherry co-culture, imaging cell counts; measured here: epithelial PC-3E GFP cell survival; at 1 µM"}
{"molecule": "C[C@@H]1CC[C@H]2C(C)(C)C3CC12CC[C@@]3(C)O", "note": "(stereo not given in full)", "normalised cell number": 0.93}
{"molecule": "COC1=C(O)C(=O)c2c(cc3oc(C(C)=O)c(O)c3c2O)C1=O", "normalised cell number": 0.94}
{"molecule": "O=C(Cc1ccncc1)c1ccc(F)cc1", "normalised cell number": 0.82}
{"molecule": "O=C(N[C@@H](Cc1ccc(O)cc1)C(=O)O)OCc1ccccc1", "normalised cell number": 1.09}
{"molecule": "COc1c(N2CC[C@@H](CN)C2)c(F)cc2c(=O)c(C(=O)O)cn(Cc3ccc(-c4ccccc4)cc3)c12", "normalised cell number": 0.86}
{"molecule": "O=C(O)CCc1ccccc1O", "normalised cell number": 1.1}
{"molecule": "CC(C)[C@@H]1CCC(CO)=C[C@@H]1/C=C(\\CO)C(=O)O", "normalised cell number": 1.29}
{"molecule": "C=C(C)[C@@H]1CC[C@]2(C)CC[C@]3(C)[C@@H](CCC4[C@@]5(C)CC[C@H](O)C(C)(C)C5CC[C@]43C)C12", "note": "(stereo not given in full)", "normalised cell number": 0.95}
{"molecule": "CC1(C)C[C@]2(C)CC(=O)O[C@H]3OC(=O)[C@@H]4CC[C@@H]1[C@]342", "normalised cell number": 1.05}
{"molecule": "O=C1N[C@@H]2[C@@H](Sc3ccccc3)OC(CO)C(O)[C@@H]2O1", "note": "(stereo not given in full)", "normalised cell number": 1}
{"molecule": "C[C@@H]1C[C@@H](O)[C@@H](O)CO1", "normalised cell number": 0.91}
{"molecule": "O=C(O)C(c1ccccc1)c1ccccc1", "normalised cell number": 1.01}
{"molecule": "NC(=O)c1cc(F)c(F)cc1NC1CC1", "normalised cell number": 1.02}
{"molecule": "O=C(O)c1ccc([C@H](O)c2ccccc2)cn1", "normalised cell number": 1.03}
{"molecule": "CC(=O)[C@H]1CCC2C3C=CC4=CC(=O)CC[C@@]4(C)C3CC[C@@]21C", "note": "(stereo not given in full)", "normalised cell number": 1.28}
{"molecule": "CC(C)=CCC[C@H](C)[C@H]1CC[C@]2(C)C[C@@H]3C(C)=CC(=O)[C@@H]3/C(C=O)=C\\C[C@@H]12", "normalised cell number": 1.16}
{"molecule": "CO[C@H]1/C=C/O[C@@]2(C)Oc3c(C)c(O)c4c(O)c(c(/C=N/N5CCN(C)CC5)c(O)c4c3C2=O)NC(=O)/C(C)=C\\C=C\\[C@H](C)[C@H](O)[C@@H](C)[C@@H](O)[C@@H](C)[C@H](CC(C)=O)[C@@H]1C", "normalised cell number": 1.05}
{"molecule": "COC(=O)C[C@@H]1C2(C)C(=O)[C@@H](CC3=C4CC(O)O[C@@H](c5ccoc5)[C@]4(C)CCC32)[C@H](O)C1(C)C", "note": "(stereo not given in full)", "normalised cell number": 0.99}
{"molecule": "COC(=O)c1c(Cl)nc(Cl)c2ccccc12", "normalised cell number": 0.85}
{"molecule": "CO/N=C1/C[C@]2(C[C@@H]3C[C@@H](C/C=C(\\C)C[C@@H](C)/C=C/C=C4\\COC5[C@H](O)C(C)=C[C@@H](C(=O)O3)[C@]45O)O2)O[C@H](/C(C)=C/C(C)C)[C@H]1C", "note": "(stereo not given in full)", "normalised cell number": 1}
{"molecule": "Cc1c(F)c(F)cc2c(=O)n(N)c(=O)n(C3CC3)c12", "normalised cell number": 0.79}
{"molecule": "COc1cc(C(O)CO)oc1C=O", "note": "(stereo not given)", "normalised cell number": 1.08}
{"molecule": "Cc1ccc(S[C@H]2OC3COC(c4ccccc4)OC3[C@@H]3OC(=O)N[C@H]23)cc1", "note": "(stereo not given in full)", "normalised cell number": 0.36}
{"molecule": "O=Cc1ccccc1O[C@@H]1O[C@H](CO)[C@H](O)[C@@H](O)[C@H]1O", "normalised cell number": 0.92}
{"molecule": "CC(=O)C1=C(O)C=C2Oc3c(C(N)=O)c(O)cc(O)c3[C@@]2(C)C1=O", "normalised cell number": 0.92}
{"molecule": "COc1c(N2CC[C@@H](CN)C2)c(F)cc2c(=O)c(C(=O)O)cn(Cc3ccc4ccccc4c3)c12", "normalised cell number": 0.86}
{"molecule": "CCC(C)[C@H]1O[C@]2(CC[C@@H]1C)C[C@@H]1C[C@@H](C/C=C(\\C)[C@@H](OC3C[C@H](OC)C(O[C@H]4C[C@H](OC)[C@@H](O)[C@H](C)O4)[C@H](C)O3)[C@@H](C)/C=C/C=C3\\COC4[C@H](O)C(C)=C[C@@H](C(=O)O1)[C@]34O)O2", "note": "(stereo not given in full)", "normalised cell number": 1.17}
{"molecule": "COc1c(F)c(F)cc2c(=O)c(C(=O)NO)cn(C3CC3)c12", "normalised cell number": 0.97}
{"molecule": "Cc1[nH]cc[n+]1CC1CCC2C(C1=O)c1ccccc1N2C", "note": "(stereo not given)", "normalised cell number": 1.19}
{"molecule": "NC(CSCSCC(N)C(=O)O)C(=O)O", "note": "(stereo not given)", "normalised cell number": 0.91}
{"molecule": "CC1=C2[C@](C)(C=CC1=O)C[C@H](O)[C@H]1[C@H](C)C(=O)O[C@]21C", "normalised cell number": 1.09}
{"molecule": "NC(=O)c1c(Cl)nc(Cl)c2ccccc12", "normalised cell number": 0.92}
{"molecule": "C=C1OC(=O)C23C(O)C(=O)CC(OC12)C3C", "note": "(stereo not given)", "normalised cell number": 1.19}
{"molecule": "CC#C[C@]1(O)CCC2C3CCC4=CC(=O)CCC4=C3[C@@H](c3ccc(N(C)C)cc3)C[C@@]21C", "note": "(stereo not given in full)", "normalised cell number": 1.09}
{"molecule": "COC1C(O)C(O)C(O)[C@@H](O)C1O", "note": "(stereo not given in full)", "normalised cell number": 0.95}
{"molecule": "CC(CCC(=O)O)[C@H]1CCC2C3CC[C@@H]4C[C@H](O)CC[C@]4(C)C3C[C@H](O)[C@@]21C", "note": "(stereo not given in full)", "normalised cell number": 0.86}
{"molecule": "CC(=O)NCCc1ccc(O)c(-c2c(O)c(O)c3c(c2O)C(=O)c2c(cc(O)c(C(=O)O)c2C(=O)O)C3=O)c1", "normalised cell number": 0.95}
{"molecule": "C[C@H]1[C@H](C)CC[C@]2(C(=O)O)CC[C@]3(C)C(=CCC4[C@@]5(C)C[C@@H](O)[C@H](O)[C@@](C)(CO)C5[C@H](O)C[C@]43C)[C@H]12", "note": "(stereo not given in full)", "normalised cell number": 0.92}
{"molecule": "Nc1nc2c(c(=O)[nH]1)NC(CNc1ccc(C(=O)NC(CCC(=O)O)C(=O)O)cc1)=CN2", "note": "(stereo not given)", "normalised cell number": 1.19}
{"molecule": "OCCN1C[C@H](O)[C@@H](O)C(O)C1CO", "note": "(stereo not given in full)", "normalised cell number": 1.01}
